From PubChem
Shiga toxin inh = Shiga toxin inhibition | actives 9.2% (n = 290,000) | Vero cells, Shiga toxin protein synthesis inhibition reporter | inhibition, % at 38.7 µM; in the data active means inhibition mostly above about 28%, no sharp cut-off; inactive means mostly below about 43%; further: 0% is about no effect
Pf growth 96h = P. falciparum growth inhibition at 96 hour, primary screen for plastid delayed-death inhibitors; P. falciparum luciferase reporter growth, 96 h; Potency, µM (titrated, usually from 28.7 µM), inactives show at the top dose activity change, negative = inhibition, hits mostly inhibitors; actives 6.9% (n = 320,000); further: potency means the concentration at half of the fitted maximal effect; on the % scale 0 is the no-effect control and ±100 the full control effect
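Readout is luminescence from an integrated firefly luciferase in P. falciparum. Red cells, 2% hematocrit and 0.05% parasitemia final, were cultured with compound through two parasite generations (96 hours) at 37 C, 5% CO2.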
CHX counter = counter-screen for Shiga toxin inhibitors: cycloheximide protein synthesis inhibition. max response, %. cell reporter, cycloheximide protein synthesis inhibition counterscreen. actives 12% (n = 300,000). AID 2314; in the data active means max response mostly above about 13%, no sharp cut-off; inactive means mostly below about 14%; further: read at 38.3 µM for the half of the compounds with a filed dose; 0% is about no effect
Pf growth 48h = P. falciparum growth inhibition at 48 hours (one generation) | P. falciparum luciferase growth in erythrocytes, 48 h | Potency, µM (series often up to 28.7 µM), without a hit: at the top dose activity change, negative = inhibition, actives largely listed as inhibitors | actives 5.9% (n = 310,000); further: potency means the concentration at half of the fitted maximal effect; on the % scale 0 is the no-effect control and ±100 the full control effect
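Growth was read as firefly luciferase luminescence after a 48 h, 37 C, 5% CO2 exposure of compounds to reporter-bearing P. falciparum cultures (0.1% parasitemia, 2% hematocrit final) in Albumax-supplemented RPMI 1640.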
The depositor's hits bear a star; i = inactive; ? = inconclusive; . = no result given. Sampled rows, rich in hits. Any-hit rate of the full collection: about 21%. Unless noted, the call rests on the fitted dose curve; in most records, active means well fitted inhibition curve with a large enough effect; inconclusive means small, poorly fitted or top-dose-only effect, or another doubt; inactive means no such curve, though single readings can be large or run the other way.

SMILES | Shiga toxin inh | Pf growth 96h | CHX counter | Pf growth 48h
O=C(CSc1nc2[nH]ncc2c(=O)n1-c1ccccc1Br)NCc1ccco1 | 9 | 67% | 4 | 12µM*
O=C(NN(C(=O)C1CC1)c1nc2ccccc2s1)C1CC1 | 60* | 4.1µM* | 46* | 27%
CN1CCN(c2ccccc2NC(=O)C(Cc2ccccc2)n2cccc2)CC1 (stereo unspecified) | 3 | ? | -3 | 10µM*
C/C(CCc1ccc2c(c1)OCO2)=N\NC(=O)c1ccccc1 | 76* | 8% | 36* | 3%
O=C(Nc1ccc(C2SCCS2)cc1)c1ccccc1 | 136* | 245% | 60* | 144%
Cc1ccc(CSc2nnc(SCC(=O)N/N=C/c3c(C)nn(-c4ccccc4)c3C)s2)cc1 | 120* | ? | 76* | 25%
COc1ccccc1CC(=O)NNC(=O)c1ccco1 | 3 | ? | -2 | -2%
O=C1CCc2cc(NS(=O)(=O)c3ccc(Cl)cc3)cc3c2N1CC3 | . | ? | . | -25%
NC(=O)c1ccccc1C[C@H](C(=O)O)N1C(=O)c2ccc(C(=O)O)cc2C1=O | -7 | 12% | -7 | 7%
COc1ccccc1NS(=O)(=O)c1cc(NC(=O)c2ccncc2)ccc1N1CCOCC1 | 14 | 15µM* | -3 | ?
CC1(C)Cc2c(cnn2-c2cccc(F)c2)C(NC(=O)Cn2cccn2)C1 (stereo unspecified) | -5 | -1% | 19* | 4%
Cc1ccccc1-n1ncc2c1CC(C)(C)CC2NC(=O)CCC(F)(F)F (stereo unspecified) | 10 | 16% | 1 | ?
Cn1nnc2cc(C(=O)Nc3ccccc3)ccc21 | 32 | -4% | 16* | 151%
O=C(O)CCC(=O)Nc1ccc(/C=C/C(=O)C2CC2)cc1 | 43 | 4% | 29* | -3%
CC(Oc1ccc2c(c1)oc(=O)c1ccccc12)C(=O)NCCN1CCOCC1 (stereo unspecified) | -4 | -2% | -2 | 16%
Cc1cc(N)n(-c2cc(C)c3ccccc3n2)n1 | 79* | i | 46* | 445%
NC(=O)CCCn1c(C(=O)c2cc(Cl)c(N)c(Cl)c2)c2ccc(C(F)(F)F)cc2[n+]1[O-] | . | 4.7µM* | . | 5.9µM*
COc1ccc(CNC(=O)C2CCCN2S(=O)(=O)c2ccc(F)cc2)cc1 (stereo unspecified) | 13 | -22% | 5 | -3%
COc1ccccc1CN1C(=O)c2cccc3cccc(c23)C1=O | 11 | 16% | -2 | -6%
CC(=O)n1c2ccccc2c2c1c1ccccc1n2C | 17 | -5% | 5 | 55%
O=C(/C=C/c1ccccc1Cl)c1ccccc(=O)c1O | 89* | 3.7µM* | 65* | 5.2µM*
COc1ccc2c(c1)c1ncn(CC3CCCO3)c(=O)c1n2C (stereo unspecified) | 18 | -9% | 12 | 13%
CC(=O)N1CC(C)Sc2ccc(S(=O)(=O)NCCc3ccc(C)cc3)cc21 (stereo unspecified) | 3 | ? | 9 | 0%
O=C(NCc1ccccc1)c1cccc(NS(=O)(=O)c2cccc3cccnc23)c1 | -1 | 4% | 1 | 12%
COc1ccc(CCN2C(=O)c3cccc4c(C(=O)N5CCCCC5)ccc(c34)C2=O)cc1OC | -9 | 8.3µM* | -2 | ?
SMILES | Shiga toxin inh | Pf growth 96h | CHX counter | Pf growth 48h
Cc1ccc2cccc(OCC(=O)N3CC(C)CC(C)C3)c2n1 (stereo unspecified) | -3 | 21% | 9 | -11%
Cc1ccc(-c2ccc(CCC(=O)O)o2)cc1 | 45* | 97% | 38* | -3%
O=C(CN1CCCC1=O)NC1CCCc2c1cnn2-c1cc(F)cc(F)c1 (stereo unspecified) | 26 | 26% | 22* | -3%
S=C(Nc1ccc2[nH]ccc2c1)NC1CCCCC1 | 65* | 98% | 37* | 109%
COC(=O)c1scc(C)c1NS(=O)(=O)c1ccc(NC(C)=O)cc1 | -3 | 18% | -1 | 25%
CC(C)c1nc(N2CCN(C(=O)c3ccco3)CC2)c(C#N)c2c1COC(C)(C)C2 | 6 | ? | -2 | ?
COc1ccc(C(C(=O)NC2CCCC2)N(CCCO)C(=O)c2snc(C(N)=O)c2N)cc1 (stereo unspecified) | -5 | 5% | -3 | -14%
Cc1nc(-c2ccc(Cl)cc2)sc1C(=O)NNC(=O)C(C)C | -10 | 38% | 8 | 21%
CC(=O)Nc1ccccc1NC(=O)c1ccc(C)cc1C | -5 | ? | -3 | 3%
COc1ccc(NC(=S)N/N=C/c2cccn2Cc2ccc(F)cc2)cc1 | 46* | -2% | 11 | ?
Cc1coc2cc3oc(=O)c(CC(=O)N4C[C@H]5C[C@@H](C4)c4cccc(=O)n4C5)c(C)c3cc12 | -2 | ? | -2 | 0%
CC1CN(C(=O)c2cccc(COc3ccc(Br)cc3)c2)CC(C)O1 (stereo unspecified) | 13* | 197% | 58* | 150%
COc1cc(CCN2C(=O)c3cccc4cccc(c34)C2=O)c(S(=O)(=O)NCCCO)cc1OC | 17 | 8.3µM* | 1 | ?
CC1(C)Cc2c(cnn2-c2cccc(F)c2)C(NC(=O)CSc2ccccn2)C1 (stereo unspecified) | 17 | ? | 8 | 12%
CN1CCN(c2ccccc2NC(=O)c2c(F)cccc2F)CC1 | 11 | 3.7µM* | 0 | ?
CCOc1ccc(CNc2ccc3c(c2)ncn3C(C)(C)C)cc1 | 40* | 136% | 24* | ?
CCOC(=O)c1cnc(SCC(=O)c2ccc(C)cc2)nc1N | -2 | ? | -3 | 21%
CCOc1ccc(-c2nc(S(=O)(=O)c3ccccc3)c(NC)o2)cc1 | -7 | ? | -4 | 3%
CCc1cc[n+](C2=C([O-])c3ccccc3C(=O)/C2=N\S(=O)(=O)c2cccs2)cc1 | 26 | ? | 14 | 4.1µM*
Cc1ccsc1CN(C)C(=O)CN1C(=O)NC2(CCCCC2C)C1=O (stereo unspecified) | . | ? | . | -20%
O=C(CN1CCN(c2ccccc2O)CC1)Nc1ccccc1C(=O)NCCc1ccccc1 | . | 0% | . | -84%
COC(=O)Nc1ccc(S(=O)(=O)NCCO)cc1 | 7 | 27% | -2 | .
Cc1ccccc1Nc1nc(N)nc(CSc2nnnn2C)n1 | 118* | 229% | 48* | 176%
OCCN1CCN(CCCc2c3c(cc4c2CCC4)CCC3)CC1 | -22 | 12µM* | -2 | 12µM*
CC(=O)Nc1ccc(S(C)(=O)=O)c(C)c1 | 9 | -16% | -1 | 21%
CSc1ccc(-c2nc(CSCC(=O)NCCCN3CCOCC3)c(C)o2)cc1 | -3 | 9.3µM* | -2 | .
Cc1ccc(-c2nc3ccccc3[nH]2)cc1NC(=S)NC(=O)c1ccccc1Br | 4 | -2% | 13 | ?
